High-throughput results from PubChem.
Compounds with a hit are over-represented: about 2.4% of the library has one in this group of screens.
D2 antag = antagonists of human D2 dopamine receptor | P14416 | HEK293 TREx D2 cells, calcium flux, dopamine EC80 | inhibition, % at 10 µM | 2% of 340,000 active | AID 485344; in the data active means inhibition above about 30%; inactive means below that, where a call was filed
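Cells plated overnight at 30 C with tetracycline; no-wash calcium dye, 30–90 min RT; 10 s baseline; compound pinned; 180 s read; EC80 dopamine added; another 180 s read.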
D2 PAM-1 = human D2 receptor positive allosteric modulation. potentiation, % (no concentration beside the values). 0.23% of 360,000 active. DiscoveRx D2 beta-arrestin cells, luminescence, 90 min; 100% = 57 uM dopamine signal. AID 624464; in the data active means potentiation above about 50%; inconclusive means mostly about 30% to 49%
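PathHunter beta-arrestin assay in DiscoveRx D2 cells. Compounds were added with an EC20 of dopamine (50 nM final) for 90 min at 37 deg C. Luminescence was read 1 h after detection reagent, with 57 uM dopamine as the EC100 control.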
D2 PAM-2 = positive allosteric modulators of human D2 dopamine receptor | potentiation, % at 10 µM | 0.34% of 340,000 active | P14416 | AID 485347 | HEK293 T-REx D2, calcium flux, EC20 dopamine potentiation;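 active means potentiation over 3 SD above the plate norm, cut at about 30% in these data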
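Primary screen. Calcium kinetics in induced HEK293 T-REx D2 cells: compound pre-addition 180 s, EC20 dopamine, 180 s more.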
D2 ag-1 = activates the human D2 dopamine receptor; P14416; DiscoveRx PathHunter D2 beta-arrestin, luminescence, 90 min; 100% = 57 uM dopamine signal; activation, % (test concentration not listed); 0.084% of 360,000 active; in the data active means activation above about 40%; inconclusive means between about 15% and that limit
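DiscoveRx PathHunter D2 beta-arrestin cells (2,100/well) attached overnight, then compound-stimulated 90 min at 37 C in HBSS/10 mM HEPES/0.1% Tween-20 buffer; beta-galactosidase complementation read by luminescence after 1 h at ambient temperature. Dopamine 57 uM final (EC100) as control.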
D2 ag-2 = D2 dopamine receptor (human) agonism. P14416. HEK293 T-REx D2 cells, calcium flux agonist mode. activation, % at 2 µM. 0.53% of 340,000 active;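 active means activation over 3 SD above normal in the single-dose calcium agonist read, cut at about 30% in these data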
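Tetracycline-induced HEK293 T-REx cells with force-coupled D2 receptor, plated overnight at 30 C, loaded with no-wash calcium dye. After a 10 s baseline, compound was pin-added and calcium flux read kinetically for 180 s; calcium rises flagged agonists.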
D3 ag = activates human D3 dopamine receptor beta-arrestin recruitment. Potency, µM (titrated, usually from 76.9 µM), hits mostly activators. shares compounds with D2 ag-2. 4% of 2,300 active. AID 720506. DiscoveRx D3 beta-arrestin cells, luminescence, 90 min; further: nearly all actives have a fitted effect of over 70% in size
Target sequence (P35462 whole entry, looked up): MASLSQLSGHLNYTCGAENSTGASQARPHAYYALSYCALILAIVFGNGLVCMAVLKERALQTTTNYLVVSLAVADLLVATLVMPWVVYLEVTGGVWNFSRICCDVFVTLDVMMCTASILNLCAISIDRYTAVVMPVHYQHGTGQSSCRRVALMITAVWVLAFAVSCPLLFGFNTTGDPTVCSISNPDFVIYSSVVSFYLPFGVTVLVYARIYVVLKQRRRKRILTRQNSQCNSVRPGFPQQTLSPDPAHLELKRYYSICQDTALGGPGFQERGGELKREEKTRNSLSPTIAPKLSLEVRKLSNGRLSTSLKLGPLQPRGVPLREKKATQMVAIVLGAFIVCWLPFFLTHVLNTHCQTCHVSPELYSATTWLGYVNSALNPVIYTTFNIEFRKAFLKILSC
D2 ag-3 = D2 receptor agonism, beta-arrestin counterscreen; shares compounds with D2 ag-2; 5.9% of 2,300 active; Potency, µM (top dose mostly 76.9 µM), actives largely listed as activators; AID 720507; DiscoveRx PathHunter D2 beta-arrestin, luminescence, 90 min; response scale: percent relative to full dopamine signal; further: nearly all actives have a fitted effect of over 70% in size
Of the large screens only hits and unclear results are named; the others gave an inactive call (follow-up assays come after a bar, where shown). Unless noted, the call rests on the fitted dose curve; in most records, active means well fitted activation curve with a large enough effect; inconclusive means small, poorly fitted or top-dose-only effect; inactive means flat fitted curve, though single readings scatter.

CC(Oc1ccc(Br)cc1)C(=O)Nc1ccc(S(=O)(=O)Nc2nccs2)cc1 (centres undefined)	none
Cc1cn2c(=O)c(C(=O)N3CCN(c4ccccc4)CC3)cnc2s1	none | D3 ag inactive | D2 ag-3 inactive
CC(C)c1nnc(NC(=O)CCC(=O)Nc2ccc(F)cc2)s1	none
CC(C)OC(=O)C(CC(=O)O)NCc1ccccc1 (centres undefined)	D2 antag 68 | D3 ag inactive | D2 ag-3 inactive
COc1ccc(/C=C2\OC(=S)N(C)C2=O)cc1	none
COc1ccc(N2CCN(C(=O)Cc3c(C(=O)O)c(C)cn3C)CC2)cc1	none (no result: D2 antag, D2 PAM-1, D2 ag-1)
CCO[C@@H]1OC(C(=O)O)=C[C@H](c2csc3ccccc23)[C@H]1CCCO	D2 antag 32 | D3 ag inactive | D2 ag-3 inactive
Cc1cc(NC(=O)COc2coc(CN3CCN(c4ccccc4F)CC3)cc2=O)no1	D2 ag-2 62.0 | D3 ag inactive | D2 ag-3 inconclusive
CCn1cc2nc(SCC(=O)Nc3cc(OC)ccc3OC)n(Cc3ccc(Cl)cc3)c(=O)c2n1	none (no result: D2 antag, D2 PAM-1, D2 ag-1)
COc1ccc(COC(=O)NC2CCN(S(=O)(=O)c3ccc(OC)cc3)CC2)cc1	none
Cc1cc(C(C)(C)C)c(O)c(C)c1CC1=NCCN1	D2 antag 64, D2 ag-2 72 | D3 ag inactive | D2 ag-3 inactive
O=C(O)CC1S/C(=N\N=C2CCCCCCC2)N(c2ccccc2)C1=O (centres undefined)	none
COc1ccc(CSc2nc(C)[nH]c2[N+](=O)[O-])cc1[N+](=O)[O-]	none
Cc1ccc2c(c1)C(O)(CC(=O)/C=C/C=C/c1ccccc1)C(=O)N2 (centres undefined)	D2 antag 45.3, D2 ag-2 48.1 | D3 ag inactive | D2 ag-3 inactive
O=C(N[C@H]1CCC(=O)N(CCSc2ccc(Br)cc2)CC1)OCc1ccccc1	none | D3 ag inactive | D2 ag-3 inactive
CCOc1ccc(N/C(N)=N/c2nc(C)cc(C)n2)cc1	none (no result: D2 antag, D2 PAM-2, D2 ag-2) | D3 ag inactive | D2 ag-3 inconclusive
O=C(NCCN1CCN(c2ccccc2)CC1)c1ccccc1F	D2 antag 72.2, D2 ag-1 inconclusive, D2 ag-2 79.3 | D3 ag inconclusive | D2 ag-3 inactive
O=C(Nc1ccccc1C(F)(F)F)N1CCC(CN2CCc3ccccc3C2)CC1	none (no result: D2 antag, D2 PAM-1, D2 ag-1)
Cc1occc1-c1nnc(SCC(=O)Nc2nc3ccccc3s2)o1	D2 ag-2 45 | D3 ag inactive | D2 ag-3 inactive
COc1cccc(CC(=O)OCC(=O)N(C)CC(=O)Nc2ccccc2Cl)c1	none | D3 ag inactive | D2 ag-3 inactive
O=C1CCC(C(=O)N2CCN(c3ccc(F)cc3)CC2)CN1CC1CCCCC1 (centres undefined)	none
Cn1c2ccccc2c(=O)c2c(=O)n(C3CCCCCC3)c(C3CCCCC3)nc21	D2 ag-2 40 | D3 ag inactive | D2 ag-3 inactive
COCCn1c(SCC(=O)NCc2ccc3c(c2)OCO3)nnc1C(C)C	none
CN(Cc1ccccc1)C(=O)CCN1C(=O)c2cccc([N+](=O)[O-])c2C1=O	none (no result: D2 antag, D2 PAM-2, D2 ag-2)
Cc1ccc(/C([O-])=C(/C(=S)NCc2ccccc2)[n+]2ccccc2)cc1[N+](=O)[O-]	D2 ag-2 31 | D3 ag inactive | D2 ag-3 inactive
O=C(OCc1ccccc1)C1CCN(S(=O)(=O)c2cccs2)CC1	none (no result: D2 antag, D2 PAM-2, D2 ag-2)
COc1cc(C(=O)CCN2CCC(c3ccccc3)C2)cc(OC)c1OC (centres undefined)	D2 ag-2 46 | D3 ag inactive | D2 ag-3 inactive
O=C(NCc1ccncc1)c1ccc(NS(=O)(=O)c2ccc(F)cc2)cc1	none (no result: D2 antag, D2 PAM-2, D2 ag-2) | D3 ag inactive | D2 ag-3 inactive
COCCCn1c(SCC(=O)NC2CCCCC2)nnc1-c1ccncc1	D2 PAM-1 inconclusive
CCO[C@H]1OC(C(=O)Nc2ccccc2)=C[C@@H](c2csc3ccccc23)[C@@H]1CCCO	none
Cc1ccc(C)c(S(=O)(=O)c2cn(Cc3ccccc3)c3cc(N4CCCC4)c(F)cc3c2=O)c1	none (no result: D2 antag, D2 PAM-1, D2 ag-1)
COCc1cc(=O)n2c([nH]c3ccccc32)c1C#N	D2 antag 36.9 | D3 ag inactive | D2 ag-3 inactive
CC(=O)c1c(C)[nH]c(C(=O)OCC(=O)Nc2ccccc2Cl)c1C	none
Cc1cc(N/N=C/c2ccccc2[N+](=O)[O-])nc(-n2nc(C)cc2C)n1	D2 ag-2 34 | D3 ag inactive | D2 ag-3 inactive
COc1ccc(CN2CCN(c3ccccn3)CC2)c(OC)c1C	none (no result: D2 antag, D2 PAM-2, D2 ag-2) | D3 ag inactive | D2 ag-3 inconclusive
Cc1ccc(Cl)cc1N1CCN(C(=O)c2ccc3c(c2)N(Cc2ccccc2)CCS3)CC1	none (no result: D2 antag, D2 PAM-1, D2 ag-1)
Cc1ccccc1NC(=O)CN1CCN(C(=O)c2ccco2)CC1	D2 ag-2 44 | D3 ag inactive | D2 ag-3 inactive
COc1ccc(CN2C(=O)C(NC(=O)c3ccccc3C)(C(F)(F)F)N=C2c2ccccc2)cc1 (centres undefined)	none (no result: D2 antag, D2 PAM-1, D2 ag-1)
COc1ccc(C(=O)N=C2SC3CS(=O)(=O)CC3N2Cc2ccccc2)cc1OC (centres undefined)	none | D3 ag inconclusive | D2 ag-3 inactive
COc1ccc(C(=O)NCCc2sc(-c3cccc(F)c3)nc2C)cc1	none (no result: D2 antag, D2 PAM-1, D2 ag-1, D2 ag-2)
CCN(CC)c1nn2c(=O)c(C(=O)NCc3ccc(OC)cc3OC)cnc2s1	none (no result: D2 antag, D2 PAM-1, D2 PAM-2, D2 ag-1)
COc1cc(OC)c2c(-c3ccccc3)cc(=O)oc2c1C(CCN1CCN(c2ccccc2)CC1)c1ccc(N(C)C)cc1 (centres undefined)	none (no result: D2 antag, D2 PAM-2, D2 ag-2) | D3 ag inactive | D2 ag-3 inactive
CCC(=O)c1ccc(OCC(O)CN2CCN(c3ccccn3)CC2)cc1 (centres undefined)	D2 antag 73.6, D2 ag-1 60.4, D2 ag-2 79.7 | D3 ag 0.891µM | D2 ag-3 2µM
COc1cccc(CN2CCN(c3ncccn3)CC2)c1OC	D2 antag 60, D2 ag-1 inconclusive, D2 ag-2 81 | D3 ag inactive | D2 ag-3 inconclusive
Cc1c(C(=O)Nc2c(F)cccc2F)sc2ncn(Cc3ccccc3F)c(=O)c12	none (no result: D2 antag, D2 PAM-1, D2 ag-1)
O=C(CCN1CCN(c2ccccc2)CC1)Nc1ccc(OCc2ccccc2)cc1	D2 antag 65, D2 ag-2 53 | D3 ag inconclusive | D2 ag-3 inconclusive
CCOC(=O)/C=C/[C@H]1CC(c2ccccc2)(c2ccccc2)CO1	none | D3 ag inactive | D2 ag-3 inactive
CCOC(=O)CCc1c(C(=O)OCC)[nH]c(CC)c1C(=O)OCc1ccccc1	none | D3 ag inactive | D2 ag-3 inactive
